Source: PubChem
Most compounds without a hit are left out; they make up all but 27% or so of the library.
Cav32 inh – human Cav3.2 channel inhibition, primary screen. 100,000 compounds, 4% hits. B-score at 10 µM. Cav3.2-expressing cells, Fluo-4 calcium fluorescence FDSS; hits give low values;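 active = single-dose well whose peak fluorescence ratio is a statistical outlier from its plate by either plate-standardised score or position-corrected B-score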
CYP2C9 inh – human CYP2C9 inhibition. P11712. CYP2C9 Supersomes, luciferin-H conversion, luminescence. inhibition, % at 5 µM. 96,000 compounds, 20% hits. AID 777;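 active = blocking of liver enzyme CYP2C9 beyond about 50% at 5 µM, limit read from the data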
Target sequence (P11712 whole entry, looked up): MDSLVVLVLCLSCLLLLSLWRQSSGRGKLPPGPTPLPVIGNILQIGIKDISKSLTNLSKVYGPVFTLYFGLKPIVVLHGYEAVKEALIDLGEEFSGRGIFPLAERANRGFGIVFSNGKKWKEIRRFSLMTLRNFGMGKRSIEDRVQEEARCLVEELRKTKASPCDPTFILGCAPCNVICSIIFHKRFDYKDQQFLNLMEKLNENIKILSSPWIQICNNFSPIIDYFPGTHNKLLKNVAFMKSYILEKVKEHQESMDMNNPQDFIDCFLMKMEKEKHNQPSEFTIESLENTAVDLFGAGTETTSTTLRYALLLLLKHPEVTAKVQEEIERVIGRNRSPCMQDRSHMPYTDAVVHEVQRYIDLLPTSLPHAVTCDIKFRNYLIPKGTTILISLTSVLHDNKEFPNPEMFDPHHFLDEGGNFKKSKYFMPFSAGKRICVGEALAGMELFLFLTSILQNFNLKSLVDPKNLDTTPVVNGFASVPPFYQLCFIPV
CYP2C19 inhib – inhibitors of human CYP2C19. P33261. CYP2C19 Supersomes, luciferin-H EGE luminescence, 30 min. inhibition, % at 5 µM. 96,000 compounds, 21% hits. AID 778;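 active = CYP2C19 inhibition above a set limit at 5 µM in the primary screen, cut at about 50% in these data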;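 also: plate controls were negative control wells for no effect and 2.5 mM tranylcypromine positive control for full effect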
CYP2C9 activ – CYP2C9 (human) activation; recombinant CYP2C9, luciferin-H conversion, luminescence; hits give high values; factor 1 = untreated enzyme, 0 = blocked; 96,000 compounds, 1.4% hits; P11712; AID 1024; activation factor at 5 µM;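 active = activation factor of 2 or more for CYP2C9 at a 5 µM dose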;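 also: 0 = sulfaphenazole-blocked wells and 1 = vehicle-only wells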
CYP2C19 activ – increases human CYP2C19 enzyme activity; P33261; AID 1025; recombinant CYP2C19, luciferin-H EGE luminescence; hits give high values; 0 = fully inhibited enzyme, 1 = untreated enzyme; activation factor at 5 µM; 96,000 tested, under 10 active;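 active = activation factor of at least 2 at 5 µM in the primary screen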;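 also: 0 = wells with 2.5 mM tranylcypromine and 1 = vehicle-only wells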
Numbers without * were called inactive.

Results for Cc1ccc(C(=O)Nc2ccc3c(c2)OCO3)cc1 ?
Cav32 inh: 0.48; CYP2C9 inh: 27; CYP2C19 inhib: 38; CYP2C9 activ: 0.7; CYP2C19 activ: 0.6

How did CCOc1cc(NS(=O)(=O)c2ccc(NC(C)=O)cc2)c(OCC)cc1NC(=O)C(C)C do in these assays?
Cav32 inh: 1; CYP2C9 inh: 40; CYP2C19 inhib: -5; CYP2C9 activ: 0.6; CYP2C19 activ: 1.1

Results for CC(OC(=O)c1cccs1)C(=O)NCc1ccc2c(c1)OCO2 (stereo not drawn) ?
Cav32 inh: 0.51; CYP2C9 inh: 67*; CYP2C19 inhib: 38; CYP2C9 activ: 0.3; CYP2C19 activ: 0.6

How did Cc1ccccc1N1CCN(C(=O)c2ccc(Oc3ccc(C(F)(F)F)cn3)cc2)CC1 do in these assays?
Cav32 inh: -6*; CYP2C9 inh: 76*; CYP2C19 inhib: 19; CYP2C9 activ: 0.2; CYP2C19 activ: 0.8

What do the screens show for `O=C(NS(=O)(=O)c1ccc2c(c1)OCCO2)c1ccccc1`?
Cav32 inh: 0.026; CYP2C9 inh: 58*; CYP2C19 inhib: -7; CYP2C9 activ: 0.4; CYP2C19 activ: 1.1

What do the screens show for `O=C(Nc1nc(-c2ccc3c(c2)OCO3)cs1)C1COc2ccccc2O1` (stereo not drawn)?
Cav32 inh: -5.3*; CYP2C9 inh: 80*; CYP2C19 inhib: 39; CYP2C9 activ: 0.2; CYP2C19 activ: 0.6

Results for Cc1ccc(-c2nc(C#N)c(NCc3ccco3)o2)cc1 ?
Cav32 inh: -1.6; CYP2C9 inh: 58*; CYP2C19 inhib: 40; CYP2C9 activ: 0.4; CYP2C19 activ: 0.6

Results for COC(=O)c1coc(-c2ccc(OC)cc2)c1C(=O)OC ?
Cav32 inh: -0.32; CYP2C9 inh: 19; CYP2C19 inhib: 63*; CYP2C9 activ: 0.8; CYP2C19 activ: 0.4

Results for CCOc1ccccc1N(CC(=O)NC1CCCCC1)S(C)(=O)=O ?
CYP2C9 inh: 20; CYP2C19 inhib: 34; CYP2C9 activ: 0.8; CYP2C19 activ: 0.7

How did Cc1cc(C(=O)N2CCN(c3ccccc3)CC2)c(C)o1 do in these assays?
Cav32 inh: -0.53; CYP2C9 inh: -5; CYP2C19 inhib: 38; CYP2C9 activ: 1; CYP2C19 activ: 0.6

What do the screens show for `CCC(Sc1nc2ccccc2c(=O)[nH]1)C(=O)O` (stereo not drawn)?
Cav32 inh: -0.21; CYP2C9 inh: 3; CYP2C19 inhib: -10; CYP2C9 activ: 1; CYP2C19 activ: 1.1

Results for Clc1ccc(CN2C3=NCCN3c3ccccc32)cc1 ?
Cav32 inh: -0.94; CYP2C9 inh: 3; CYP2C19 inhib: 21; CYP2C9 activ: 1; CYP2C19 activ: 0.8

How did C=C(C)c1cccc(C(C)(C)NC(=O)NCCCn2ccnc2)c1 do in these assays?
Cav32 inh: -1.9; CYP2C9 inh: 96*; CYP2C19 inhib: 98*; CYP2C9 activ: 0; CYP2C19 activ: 0

What do the screens show for `CC(C)c1ccc(OCc2nc(-c3ccccn3)no2)c(Br)c1`?
Cav32 inh: -2.8; CYP2C9 inh: 37; CYP2C19 inhib: 34; CYP2C9 activ: 0.6; CYP2C19 activ: 0.7

How did Cc1cc(Cl)c(S(=O)(=O)NC2CCCCC2)cc1OCC(=O)Nc1nncs1 do in these assays?
Cav32 inh: -0.13

How did COc1ccc(C(=O)N2CCN(c3ccc(C)cc3C)CC2)cc1OC do in these assays?
Cav32 inh: -0.94; CYP2C9 inh: 23; CYP2C19 inhib: 8; CYP2C9 activ: 0.8; CYP2C19 activ: 0.9

What do the screens show for `Cn1c(SCc2ccc(C#N)cc2)nnc1-c1ccccc1`?
Cav32 inh: 0.99; CYP2C9 inh: 20; CYP2C19 inhib: 44; CYP2C9 activ: 0.8; CYP2C19 activ: 0.6

Results for CO/N=C\C(=N\Nc1ccc(OC)cc1)C(=O)c1ccccc1 ?
Cav32 inh: 2.1; CYP2C9 inh: 44; CYP2C19 inhib: 30; CYP2C9 activ: 0.6; CYP2C19 activ: 0.7

What do the screens show for `Cc1oc(-c2cccc(Cl)c2)nc1CN1CCCC(C(=O)NC(C)c2ccc3c(c2)OCCO3)C1` (stereo not drawn)?
CYP2C9 inh: 81*; CYP2C19 inhib: 87*; CYP2C9 activ: 0.2; CYP2C19 activ: 0.1

How did CC[n+]1c(P(=O)([O-])c2ccccc2)[nH]c2ccccc21 do in these assays?
Cav32 inh: 0.1; CYP2C9 inh: -14; CYP2C19 inhib: -16; CYP2C9 activ: 1.1; CYP2C19 activ: 1.2

Results for O=C(OCC1CC(c2ccccn2)=NO1)c1ccc(Br)cc1 (stereo not drawn) ?
Cav32 inh: -2.8; CYP2C9 inh: 82*; CYP2C19 inhib: 77*; CYP2C9 activ: 0.2; CYP2C19 activ: 0.2

What do the screens show for `Cn1c(=O)c2c(nc(CN3CCN(c4ccc(F)cc4)CC3)n2Cc2ccccc2F)n(C)c1=O`?
Cav32 inh: -2.4; CYP2C9 inh: -17; CYP2C19 inhib: -8; CYP2C9 activ: 1.2; CYP2C19 activ: 1.1

What do the screens show for `CCN(CCCNC(=O)c1[nH]c(C)c(C(C)=O)c1C)c1cccc(C)c1`?
Cav32 inh: -0.14; CYP2C9 inh: 50; CYP2C19 inhib: 53*; CYP2C9 activ: 0.5; CYP2C19 activ: 0.5

How did CCOC(=O)C1CCCN(C(=O)C2c3ccccc3Oc3ccccc32)C1 (stereo not drawn) do in these assays?
Cav32 inh: -5.8*; CYP2C9 inh: 64*; CYP2C19 inhib: 97*; CYP2C9 activ: 0.4; CYP2C19 activ: 0

What do the screens show for `NC(=O)Cn1c(=O)n(Cc2ccco2)c(=O)c2c3c(sc21)CCCCC3`?
Cav32 inh: -0.83; CYP2C9 inh: 18; CYP2C19 inhib: 21; CYP2C9 activ: 0.8; CYP2C19 activ: 0.8

How did CCCCn1c(=O)[nH]c(=O)c2c1nc(-c1ccc(-c3ccccc3Br)o1)n2CC do in these assays?
Cav32 inh: 0.11; CYP2C9 inh: 47; CYP2C19 inhib: 15; CYP2C9 activ: 0.5; CYP2C19 activ: 0.9

Results for COc1ccc(CCNC(=O)COc2ccc(S(=O)(=O)NC(C)C)cc2Cl)cc1OC ?
Cav32 inh: 0.034; CYP2C9 inh: 86*; CYP2C19 inhib: 65*; CYP2C9 activ: 0.1; CYP2C19 activ: 0.4

Results for CCOC(=O)C(/C=N/c1cc(C)nn1-c1ccccc1)=C(\C)O ?
Cav32 inh: -1.4; CYP2C9 inh: 70*; CYP2C19 inhib: 59*; CYP2C9 activ: 0.3; CYP2C19 activ: 0.4

How did CN(C)c1ccc(/C(=N\O)c2ccccc2)cc1 do in these assays?
Cav32 inh: -2.9; CYP2C9 inh: -3; CYP2C19 inhib: 73*; CYP2C9 activ: 1; CYP2C19 activ: 0.3

Results for O=C(CCCCCN1C(=O)c2ccccc2C1=O)Nc1ccccc1 ?
Cav32 inh: 0.26; CYP2C9 inh: 58*; CYP2C19 inhib: 64*; CYP2C9 activ: 0.4; CYP2C19 activ: 0.4

Results for COc1ccc2c(C)cc(N3CCOCC3)nc2c1 ?
Cav32 inh: 0.53; CYP2C9 inh: 21; CYP2C19 inhib: 7; CYP2C9 activ: 0.8; CYP2C19 activ: 0.9

How did COC(=O)c1cc2ccsc2n1Cc1nc(-c2cccc(Cl)c2)oc1C do in these assays?
Cav32 inh: -0.99; CYP2C9 inh: 99*; CYP2C19 inhib: 52*; CYP2C9 activ: 0; CYP2C19 activ: 0.5
